# Bioassay records (PubChem)
# An excerpt weighted towards active compounds, which were near 18% of everything screened.
# TDP1 cell CPT = DT40-hTDP1 cell growth loss with CPT. 420,000 compounds, 12% hits. chicken DT40 Tdp1-/-;hTDP1 cells + 20 nM CPT, ATP luminescence, 48 h. AID 686979. Potency, µM (titrated, usually from 46.2 µM), for inactives: top-dose activity change, negative = growth inhibition, actives largely listed as inhibitors; further: nearly all actives have a fitted effect of over 55% in size
#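 Chicken DT40 Tdp1-/- cells complemented with human TDP1, 400 cells/well, exposed to compounds plus 20 nM camptothecin for at least 48 h at 37 C; viability read as ATP content by CellTiter-Glo luminescence.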
# GCN5L2 inh = GCN5L2 (KAT2A) acetyltransferase inhibition; AID 504327; Potency, µM (top dose mostly 58.9 µM), for the others: top-dose activity change, negative = inhibition, usual class: inhibitors; GCN5L2 HAT assay, ThioGlo1 CoA-SH fluorescence; 390,000 compounds, 0.21% hits
#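 qHTS, 1536-well. 20nM enzyme, pH 7.5 HEPES/EDTA/Tween-20 buffer; 15 min compound preinc., RT. Start: 75uM H3(1-25), 70uM AcCoA, 50uM ThioGlo1. Read Ex340/Em540 at t=0 (autofluorescence flag) and t=20 min.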
# TDP1 cell noCPT = qHTS for Inhibitors of human tyrosyl-DNA phosphodiesterase 1 (TDP1): qHTS in cells in absence of CPT. DT40 Tdp1-/- hTDP1 cells, no CPT, ATP luminescence, 48 h. Potency, µM (highest dose often 46.2 µM), for inactives: at the highest dose activity change, negative = growth inhibition, hits mostly inhibitors. 420,000 compounds, 15% hits; further: nearly all actives have a fitted effect of over 55% in size
#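 DT40 Tdp1-/-;hTDP1 cells, no CPT (DMSO vehicle only), 400 cells/well; compounds pin-transferred; ≥48 hr, 37 °C; CellTiter-Glo 30 min RT dark, luminescence read.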
# PLK1 PBD inh = blocks phosphopeptide binding to human PLK1 polo-box domain. P53350. Plk1 PBD binding of FITC phosphopeptide, fluorescence polarization. Potency, µM, for the others: max response, negative = inhibition, hits mostly inhibitors. 360,000 compounds, 2.8% hits; further: series mostly up to about 57 µM; nearly all actives have a fitted effect of over 65% in size
# TDP1 inh = blocks human tyrosyl-DNA phosphodiesterase 1. recombinant TDP1, AlphaScreen DNA substrate cleavage. 350,000 compounds, 0.28% hits. Potency, µM (top dose mostly 130 µM), for inactives: at the highest dose activity change, negative = inhibition, actives largely listed as inhibitors. Q9NUW8. AID 485290; further: nearly all actives have a fitted effect of over 40% in size
#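 AlphaScreen read-out: signal falls as enzyme removes the 3' tyrosine-FITC from a 5'-biotinylated DNA oligo (15 nM, 5 min, RT). Enzyme was E. coli-made recombinant Tdp1 at 1 nM, exposed to compound for 15 min beforehand; beads 10 ug/ml, 10 min.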
# VDR inh = inhibitors of human vitamin D receptor | Potency, µM, inactives show max response, negative = inhibition, usual class: inhibitors | 400,000 compounds, 0.93% hits | VDR-SRC2-3 peptide fluorescence polarization, 2 h | AID 504847
# Target sequence (P11473 whole entry, looked up): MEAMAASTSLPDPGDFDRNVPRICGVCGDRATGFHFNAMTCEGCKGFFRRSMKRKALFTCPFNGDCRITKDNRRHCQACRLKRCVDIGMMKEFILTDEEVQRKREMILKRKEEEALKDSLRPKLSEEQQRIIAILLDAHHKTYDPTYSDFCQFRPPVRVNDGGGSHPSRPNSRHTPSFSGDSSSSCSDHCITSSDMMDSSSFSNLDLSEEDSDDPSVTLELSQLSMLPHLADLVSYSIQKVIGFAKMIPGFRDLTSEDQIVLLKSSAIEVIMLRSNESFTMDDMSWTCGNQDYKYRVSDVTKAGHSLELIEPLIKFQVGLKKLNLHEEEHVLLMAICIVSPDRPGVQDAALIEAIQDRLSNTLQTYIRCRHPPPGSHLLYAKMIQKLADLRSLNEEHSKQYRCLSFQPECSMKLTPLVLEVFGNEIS
#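 Reagent solutions, kept cold and dark, are dispensed first; compounds are then pinned in at 23 nl, plates briefly spun, and incubated 2 h at ambient temperature. Inhibition of VDR–SRC2-3 peptide binding is read by fluorescence polarization.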
# * marks the source's active call; other numbers are inactive results; ? = inconclusive; . = no result shown; [ ] = dose if it differs, or a comment. The call rests on the fitted dose curve; in most records, active means well fitted curve in the direction sought with a large enough effect; inconclusive means small, poorly fitted or top-dose-only effect, or another doubt; inactive means no such curve, though single readings can be large; an effect the other way counts as inactive or inconclusive. On the % scale 0 is the no-effect control and ±100 the full control effect; potency means the concentration at half of the fitted maximal effect.
SMILES,TDP1 cell CPT,GCN5L2 inh,TDP1 cell noCPT,PLK1 PBD inh,TDP1 inh,VDR inh
O=C(NCc1ccccc1)C(c1cc2ccccc2o1)n1c(=O)c(-c2ccccc2)nc2ccccc21 (configuration not stated),15µM*,.,13µM*,-3%,.,.
COc1ccc(-c2noc(-c3ccc(NC4CCCC4)c([N+](=O)[O-])c3)n2)cc1OC,1%,-22%,-5%,.,11%,-5%
CN1CCc2cc3c(c4c2[C@H]1[C@H](O)c1ccccc1-4)OCO3,18µM*,-1%,?,-22%,8%,6%
CCOc1cc(C=O)cc(Cl)c1OCC(N)=O,?,-21%,18µM*,-30%,5%,-15%
O=C(Cc1ccccc1)Nc1cccc(-c2cn3cccnc3n2)c1,?,-3%,?,.,0%,28%
NC(=O)c1nsc(C(=O)N(c2cccc(F)c2)C(C(=O)NCc2ccccc2)c2ccc(O)cc2)c1N (configuration not stated),?,-8%,21µM*,-12%,10%,9%
O=C(c1cccc(C(F)(F)F)c1)N1CCN(CCc2ccccc2)CC1,-24%,-12%,-18%,2%,1%[56.1 µM],16%
Oc1ccc(C[C@H]2CNCCN2CC2CCCCC2)cc1,?,-3%,16µM*,2%,-5%,-15%
Cc1ccc(S(=O)(=O)CCC(=O)N2CCN(c3nc4c(C)c(Cl)ccc4s3)CC2)cc1,2.6µM*,1%,3.3µM*,.,3%,3%
O=C(Cn1c(=O)c2ccccc2n(CC(=O)Nc2ccc(F)cc2)c1=O)NCCc1ccccc1,-14%,25%,?,.,-5%,-9%
COc1ccccc1N1CCN(C2CC(=O)N(c3ccc(Cl)cc3)C2=O)CC1 (configuration not stated),3%,-9%,4%,-4%,.,-2%
CN1C(=O)C2C(c3ccc(N(C)C)cc3)=NN(Cc3ccccc3)C2C1=O (configuration not stated),13%,-2%,2%,-2%,8%,-2%
N=C1/C(=C\c2coc3ccccc3c2=O)C(=O)N=C2SC(c3ccncc3)=NN12,-2%,?,-28%,23%,.,28µM*
Cc1cccc(C)c1-n1nnnc1C(c1ccnc2ccccc12)N1CCN(CC(=O)NC(C)C)CC1 (configuration not stated),-13%,.,-27%,-3%,.,.
COc1ccc(NC(=S)NC2CCN(Cc3ccccc3)CC2)cc1OC,-8%,17%,?,4%,5%,-11%
CCCCN(C(C)=O)c1c(CC)nc2ccc(C(=O)NCCCN(C)C)cn12,?,.,?,-2%,.,.
CCN1C(=O)c2ccccc2S(=O)c2ccc(C(=O)NCCN(CC(C)C)CC(C)C)cc21 (configuration not stated),?,-7%,23µM*,1%,.,-1%
CCN(c1ccccc1)c1nc(C#N)nc(N(CC)c2ccccc2)n1,?,-18%,?,21µM*,-5%,?
O=[N+]([O-])/C=C\c1ccc(N2CCOCC2)cc1,15µM*,.,16µM*,30µM*,.,25µM*
O=C(N/N=C/c1c[nH]c2ccccc12)c1cccc(Cl)c1,-15%,-17%,-13%,-6%,.,13%
Cc1cc(C)c(NC(=S)NC(NC(=O)c2ccccc2)C(Cl)(Cl)Cl)c(C)c1 (configuration not stated),?,-4%,5.8µM*,-1%,8%,-3%
Cc1ccc(N2CC(C(=O)N3CCN(c4ccccn4)CC3)CC2=O)cc1 (configuration not stated),-4%,.,-20%,-7%,.,9%
CC(=O)c1nn(-c2ccc(OC(F)(F)F)cc2)nc1Nc1ccc(Cl)cc1,?,2%,?,.,0%,7%
Cc1cc(N2CCCC2)ccc1/C=C1\NC(=S)N(C)C1=O,4.6µM*,-2%,3.3µM*,48%,3%,?
